Experimental findings from PubChem BioAssay AID2315 (National Center for Advancing Translational Sciences (NCATS), 2010) are described below.

Out of some 290,000 compounds screened, about 27,000 (9.3%) were called active. Rule as the data show it: active = inhibition mostly above about 28% (no sharp cut-off); inactive = mostly below about 43%. The full list was thinned out, with actives kept by preference.

This test in a line: A qHTS for Small Molecule Inhibitors of Shiga Toxin. Also: 0% is about no effect. The note with it: Vero cells, Shiga toxin protein synthesis inhibition reporter; at 38.7 µM, active compounds read high.
The term inhibition denotes the change of the read-out against control, counted positive when it falls. For `Cc1ccc(SCCN2C(=O)NC(C)(C)C2=O)cc1`, the inhibition was 5.57% (inactive).

For `COc1ccccc1-c1nnc(NC(=O)c2ccc3ncsc3c2)o1`, the inhibition was 92.1% (active).

For the molecule `Cc1cccc(-n2cnc(C(=O)Nc3cccnc3)c2)n1`, the inhibition was 101% (active).

Turning to `Cn1nccc1NS(=O)(=O)c1ccc(F)cc1`, the inhibition was 160% (active).

With `CC(=O)Nc1ccccc1NC(=O)c1cc(C)cc(C)c1`, the inhibition was -6.09% (inactive).

In the case of `CCc1ccc(N(C(=O)c2csnn2)C(C(=O)NC2CCCCC2)c2cccnc2)cc1` (stereo unspecified), the inhibition was 2.03% (inactive).

As to `Cc1nc(NC(=O)c2ccc3c(c2)OCCO3)ccc1Br`, the inhibition is 90.6% (active).

`CC(C)(C)c1csc(NC2=NS(=O)(=O)c3ccccc32)n1`: the inhibition is 97.3% (active).

As for `N#CC(=C1SC=CS1)c1nc(-c2ccccc2)cs1`, the inhibition is 79.5% (active).

With `CCc1ccc(NC(=O)CC2C(=O)NCCN2C(=S)Nc2ccccc2)cc1` (stereo unspecified), the inhibition was 1.19% (inactive).

Regarding `CC(C)(O)C#Cc1ccc(CN2CCC(CO)(CCc3ccccc3)CC2)cc1`, the inhibition is -5.12% (inactive).

Consider `Cc1nn(Cc2ccccc2Cl)c(Cl)c1C(=O)OC(C(=O)NC(N)=O)C(C)C` (stereo unspecified), for which the inhibition is 8.84% (inactive).

On to `CCCC(=O)n1nc(-c2ccccc2)nc1N`, for which the inhibition is 17.2% (inactive).

Turning to `CCOC(=O)c1c(S(=O)(=O)NCC(=O)Nc2ccc(C)cc2)c(C)n(C)c1C`, the inhibition was -5.73% (inactive).

Take `O=C(Cc1cccc2ccccc12)NNC(=O)Nc1ccc(Cl)cc1`: the inhibition is 62.1% (inactive).

`C/C(=C\C(=O)c1cccnc1)Nc1ccc(C)c(C)c1`: the inhibition was 43.6% (inactive).

Turning to `CCOC(=O)c1cc2cc3ccccc3cc2oc1=O`, the inhibition is 43.1% (active).

Turning to `Clc1ccc(-c2cc(-c3ccccn3)on2)c(Cl)c1`, the inhibition was 48.1% (inactive).

Consider `Cc1ccc(NC(=O)COC(=O)C2C3CC4OC(=O)C2C4C3)cc1Cl` (stereo unspecified), for which the inhibition is 17.4% (inactive).

`CN(C(=O)CSc1nncc2ccccc12)C1CCCCC1`: the inhibition was 69.8% (active).

For the molecule `CC(=O)c1ccc(N2CCN(C(=O)CCc3ccccc3)CC2)cc1`, the inhibition was 14.3% (inactive).

As for `CCc1ccc(NC(=O)Nc2ccncc2)cc1`, the inhibition is 58.2% (active).

In the case of `COC(=O)C1=C(O)/C(=C/c2ccc(OCC(=O)Nc3ccccc3)cc2)N=C1C`, the inhibition was -18.9% (inactive).

Turning to `CCOC(=O)c1c(NC(=S)NC)sc2c1CCCC2`, the inhibition was -5.4% (inactive).

Consider `CCN(CC)Cc1c(C(=O)N/N=C/c2cccc(OCc3ccc(F)cc3)c2)nnn1-c1nonc1N`, for which the inhibition is -1.06% (inactive).

Consider `CCOC(=O)c1sc2nc(SC)nc(-c3ccccc3)c2c1N`, for which the inhibition was -14% (inactive).

In the case of `Cc1cc(C(=O)NNC(=S)NC(C)c2ccccc2)cs1` (stereo unspecified), the inhibition is 8.77% (inactive).

For the molecule `COCCn1cnc2c1c(=O)n(CC(=O)NN)c(=O)n2Cc1ccccc1`, the inhibition was 14.2% (inactive).

On to `CC(NC(=O)Nc1cccc([N+](=O)[O-])c1)c1ccc2c(c1)OCO2` (stereo unspecified), for which the inhibition was 6.02% (inactive).

In the case of `Cc1noc(C)c1CCC(=O)O`, the inhibition was 17.5% (inactive).

Regarding `Cc1cc(OCC(=O)NCC(O)c2ccccc2)c2c(C)c(C)c(=O)oc2c1` (stereo unspecified), the inhibition is 0.938% (inactive).

For `COc1ccc(C2Nc3ccccc3C(=O)N2c2ccc(F)cc2)cc1Cn1nnc2ccccc21` (stereo unspecified), the inhibition was -5.43% (inactive).

In the case of `C/C(=N\NC(=O)COc1c(C)cccc1C)c1cccs1`, the inhibition was 23.6% (inactive).

As for `N#Cc1c(NC(=O)C2CCCO2)sc2c1CCCCC2` (stereo unspecified), the inhibition is 82.7% (active).

On to `CN1CCN(C(=O)c2ccccc2NC(=O)COc2ccccc2Cl)CC1`, for which the inhibition is 30.2% (active).

On to `Cc1ccc(NC(=O)Cn2nc(C)c3ccccc3c2=O)c(C)c1`, for which the inhibition was 10.2% (inactive).

For the molecule `Cc1ccc2c(c1)N(C(=O)CCC(=O)N1CCc3ccccc3C1)CCO2`, the inhibition was 2.26% (inactive).

With `COc1ccc(-c2noc(CN(C)S(=O)(=O)c3ccc(C)cc3)n2)cc1`, the inhibition is -3.7% (inactive).

For the molecule `COC(=O)Cn1cnc2scc(-c3ccc(C)c(C)c3)c2c1=O`, the inhibition is -16.4% (inactive).

For the molecule `Cc1ccc(NS(=O)(=O)c2cn(C)c(=O)n(C)c2=O)c(C)c1`, the inhibition is 3.31% (inactive).

On to `COc1ccc(N(CC(=O)NC(C)(C)C)C(=O)c2ccco2)cc1`, for which the inhibition is -10.7% (inactive).

For `O=C(Nc1nnc(Cc2ccccc2)s1)c1cnccn1`, the inhibition is -3.24% (inactive).

`O=C(Nc1nnc(S(=O)(=O)N2CCCCCC2)s1)c1cccc(Br)c1`: the inhibition was -2.66% (inactive).

For `COC(=O)c1cccc(N(C(=O)CNC(=O)c2cccs2)C(C(=O)NCC2CCCO2)c2ccc(OC)c(OC)c2)c1` (stereo unspecified), the inhibition is 22.3% (inactive).

With `Cc1ccc(-c2csc(NC(=O)c3cnccn3)n2)cc1C`, the inhibition is 8.33% (inactive).

Regarding `COc1ccc(-n2ncc3c(SCC(=O)NNC(C)=O)ncnc32)cc1`, the inhibition was 25.6% (active).

Turning to `COc1ccc(C2CC(c3ccccc3)=NN2C(=O)COC(=O)COc2ccccc2)cc1` (stereo unspecified), the inhibition is 30.8% (inactive).

For the molecule `O=C1CCC(C(=O)N2CCN(c3ccccc3Cl)CC2)CN1CC1CCCCC1` (stereo unspecified), the inhibition was -2.81% (inactive).

On to `O=C(NCCc1ccccc1Cl)C1CCC(=O)N(CCCc2ccccc2)C1` (stereo unspecified), for which the inhibition is -7.04% (inactive).

On to `CCc1cccc(NC(=O)CCCN2C(=O)C(c3ccccc3)Oc3cccnc32)c1` (stereo unspecified), for which the inhibition is -2.72% (inactive).

On to `COc1ccc(OC)c(C(O)c2nc3ccccc3n2C)c1` (stereo unspecified), for which the inhibition is -12.2% (inactive).

For the molecule `CC1CCN(S(=O)(=O)c2ccc3c(c2)n(C)c(=O)n3C)CC1`, the inhibition is -5.36% (inactive).

On to `Cn1nc(-c2ccccc2)c(-c2nc(-c3ccc(Cl)cc3)no2)c1Cl`, for which the inhibition was -16% (inactive).

On to `CCOc1ccc2nc(C(=O)N3CCCC(C)C3)sc2c1` (stereo unspecified), for which the inhibition is 129% (active).

Regarding `CCCCC1(C(=O)OCC)NC(c2ccc(O)cc2)C2C(=O)N(c3ccccc3)C(=O)C21` (stereo unspecified), the inhibition is -10.2% (inactive).

For the molecule `O=C(CN1C(=O)NC2(CCCCC2)C1=O)NCCc1c[nH]c2ccccc12`, the inhibition was -14% (inactive).

As for `COCCN1CCN(C(=O)c2cc(COc3ccc(F)cc3Cl)on2)CC1`, the inhibition is -23.4% (inactive).

In the case of `COc1cc(/C=C/C(=O)OCC(=O)Nc2cccc(Oc3ccccc3)c2)ccc1O`, the inhibition was 51.6% (active).

Turning to `COc1ccc(CN2C3CCCC2CC(NC(=O)c2cccc(F)c2)C3)cc1` (stereo unspecified), the inhibition was 14.6% (inactive).

Consider `Cc1cc(OCC(=O)N2CCN(c3ncccn3)CC2)ccc1Cl`, for which the inhibition is -7.52% (inactive).

In the case of `NC1=NN(c2cccc(C(=O)O)c2)C(=O)C1`, the inhibition was 143% (active).

Turning to `Cc1cc(S(=O)(=O)NCC(C)C)ccc1OCC(=O)NC1CC1`, the inhibition was -1.92% (inactive).

`O=C(N/N=C\c1cccnc1)c1cc(-c2ccccc2)nc2c(Cl)cccc12`: the inhibition was -27% (inactive).

In the case of `CCCCCCOc1ccc(OC(=O)c2cccnc2)cc1`, the inhibition was 37.9% (inactive).

With `Cc1ccc(OCC(=O)Nc2ccc(S(=O)(=O)Nc3ccccn3)cc2)cc1`, the inhibition is 2.76% (inactive).

Regarding `COc1ccc(Cl)cc1NC(=O)CN(C)C(=O)CCCc1c[nH]c2ccccc12`, the inhibition is -2.46% (inactive).

As for `CCOC(=O)C1CCN(S(=O)(=O)c2ccc3c(c2)N(C)C(=O)CC(=O)N3C)CC1`, the inhibition was -0.654% (inactive).

For `O=C(CSc1n[nH]c(-c2cccnc2)n1)Nc1ccc(Cl)cc1`, the inhibition is -4.36% (inactive).

For the molecule `CCCC(C)c1nnc(NC(=O)C2CC(=O)N(c3ccc(OCC)cc3)C2)s1` (stereo unspecified), the inhibition was -3.18% (inactive).

For `Cc1ccc(CNC(=O)C(=O)c2cn(CC(=O)N3CCOCC3)c3ccccc23)cc1`, the inhibition is 79.4% (active).

Regarding `Cc1cccc(NC(=O)c2ccc(OCC(=O)NCc3ccccc3)cc2)c1C`, the inhibition is -9.42% (inactive).

`O=C(O)CC(CC(=O)N1CCOCC1)c1ccccc1` (stereo unspecified): the inhibition is -6.69% (inactive).

In the case of `Oc1ccc(-n2nnnc2SCc2c(F)cccc2Cl)cc1`, the inhibition was -2.08% (inactive).

With `CC/C(=N\NC(=O)c1ccccc1O)c1c(O)n(Cc2ccccc2)c(=O)[nH]c1=O`, the inhibition is 58.6% (active).

As to `O=C(COc1ccccc1)NCCc1nc2ccccc2[nH]1`, the inhibition was -37.8% (inactive).

With `Cc1sc2ncn(CC(=O)NCCCC(=O)NCc3ccc(F)cc3)c(=O)c2c1C`, the inhibition was -6.98% (inactive).

For `CCCCCN1CC(O)=C(c2nc(-c3ccc(Cl)cc3)cs2)C1=N`, the inhibition is 23.2% (inactive).

In the case of `CCCn1c(C(O)c2ccc(OCC)cc2)nc2ccccc21` (stereo unspecified), the inhibition is -6.45% (inactive).

As for `Cc1cc(-n2nc(C)cc2C)n2nc(C)c(-c3ccccc3)c2n1`, the inhibition was -5.33% (inactive).

For `COc1ccccc1N1CCN(C(=O)CCS(=O)(=O)c2ccc3c(c2)NC(=O)C(C)S3)CC1` (stereo unspecified), the inhibition was -1.86% (inactive).

`N#CC1=C(N)N(c2ccccc2)C2=C(C(=O)CCC2)C1c1ccccc1` (stereo unspecified): the inhibition was 20.9% (inactive).

With `CC(C)c1ccc(C2C(C(=O)c3ccco3)=C(O)C(=O)N2CC2CCCO2)cc1` (stereo unspecified), the inhibition is 1.66% (inactive).

For `O=C(c1cc(COc2ccc(F)cc2F)on1)N1CCOCC1`, the inhibition was 81.3% (active).

In the case of `COc1ccc(Nc2nc(NCc3ccco3)nc(N/N=C/c3ccccc3Cl)n2)cc1`, the inhibition is 7.02% (inactive).

For `S=C(Nc1ccc2c(c1)OCO2)N1CCCC1`, the inhibition was 87.4% (active).

For the molecule `CCc1ccc2c(c1)C(c1ccc([N+](=O)[O-])cc1)=NNC(c1ccccc1)=N2`, the inhibition is 31.4% (inactive).

On to `Cc1nnc(SCc2nc3ccccc3nc2C)s1`, for which the inhibition was -8.09% (inactive).

Turning to `Oc1ccc2nc(Cc3ccccc3)[nH]c2c1`, the inhibition was 54.8% (inactive).

Consider `COC(=O)c1cc(C(=O)NC(C)C2CC3CCC2C3)cc([N+](=O)[O-])c1` (stereo unspecified), for which the inhibition is -13% (inactive).

Regarding `COc1ccccc1CCNS(=O)(=O)c1cc2c3c(c1)C(C)C(=O)N3CCC2` (stereo unspecified), the inhibition is -4.37% (inactive).

Turning to `Cc1ccc(N(CC(=O)NCC2CCCO2)C(=O)CNS(=O)(=O)c2ccc(Cl)cc2)cc1` (stereo unspecified), the inhibition is -7.51% (inactive).

With `Cc1cc(C)cc(NC(=O)NC2CCCCCCC2)c1`, the inhibition is 14.2% (inactive).

In the case of `Cc1ccc(C(=O)NC(=S)Nc2ccccc2C)cc1`, the inhibition was 97.5% (active).

Regarding `Cc1ccc([N+](=O)[O-])cc1S(=O)(=O)N1CCCN(C)CC1`, the inhibition is -3.46% (inactive).

Turning to `Cc1ccc(Cl)cc1NC(=O)COC(=O)CC(C)(C)C`, the inhibition was -3.98% (inactive).

As for `COc1ccc(Oc2coc3cc(OC(=O)c4cncc(Br)c4)ccc3c2=O)cc1`, the inhibition was 31.4% (inactive).
